Compound activity deposited in PubChem by National Center for Advancing Translational Sciences (NCATS).
Rows were chosen to be rich in hits. Some 21% of all compounds tested hit in one or more screens of this group.
IL1B secr inh – inflammasome signaling inhibition, IL-1 beta readout | THP-1 LPS/ATP IL-1B secretion, AlphaLISA, 16 h; stronger effect = lower value | activity change, % at 57.5 µM | actives 4.7% (n = 360,000); in the data active = activity change below about -50%; inconclusive = mostly about -30% to -49%
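THP-1 cells pretreated 1 hr with compounds (up to 57.5 uM final), then stimulated with LPS (250 ng/mL final) plus ATP (1.25 mM final); secreted IL-1B measured by AlphaLISA after 16 hr, decreased signal indicating inhibition.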
VP16 counter – Gal4-VP16 reporter inhibition counter-screen; AID 2546; actives 3.5% (n = 310,000); Potency, µM (titrated, usually from 53.6 µM), for inactives: at the highest dose activity, negative = inhibition, usual class: inhibitors; Drosophila S2 Gal4-VP16 UAS-luciferase, luminescence, 20 h;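 also: Gal4-VP16 expression switched on by copper sulfate through the metallothionein promoter; potency is read from the fitted curve at half-maximal effect; nearly all actives have a fitted effect of over 50% in size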
RORg inh – ROR gamma (mouse) transcription inhibition; P51450; Drosophila S2 Gal4-RORgamma UAS-luciferase reporter, 20 h; Potency, µM (series often up to 53.6 µM), for the others: top-dose activity change, negative = inhibition, most hits filed as inhibitors; actives 5.4% (n = 310,000); AID 2551; also: potency is read from the fitted curve at half-maximal effect; nearly all actives have a fitted effect of over 60% in size
Target sequence (P51450 whole entry, looked up, the tested form may be a part): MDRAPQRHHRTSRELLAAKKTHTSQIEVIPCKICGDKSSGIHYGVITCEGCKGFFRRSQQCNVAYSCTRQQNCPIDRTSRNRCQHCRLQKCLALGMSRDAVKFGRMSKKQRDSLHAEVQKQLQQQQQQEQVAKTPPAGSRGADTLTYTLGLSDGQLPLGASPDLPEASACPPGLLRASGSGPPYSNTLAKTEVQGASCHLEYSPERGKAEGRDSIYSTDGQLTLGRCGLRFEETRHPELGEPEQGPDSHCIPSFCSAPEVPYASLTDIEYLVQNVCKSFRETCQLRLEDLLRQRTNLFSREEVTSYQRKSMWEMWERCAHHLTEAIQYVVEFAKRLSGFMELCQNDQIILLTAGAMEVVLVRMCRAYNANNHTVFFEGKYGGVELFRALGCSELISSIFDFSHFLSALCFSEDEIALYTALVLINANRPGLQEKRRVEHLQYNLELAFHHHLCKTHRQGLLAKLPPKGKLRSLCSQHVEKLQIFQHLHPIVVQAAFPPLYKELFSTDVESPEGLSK
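Luciferase reporter read in Schneider cells carrying Gal4-RORγ (mouse) and UAS-Photinus luciferase; cells given compound 1 h before 700 uM copper sulfate induction, then incubated 20 h at ambient temperature.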
ELG1 repair inh – blocks ELG1-dependent DNA repair in HEK293T cells; HEK293T ELG1-luciferase reporter, luminescence, 16 h; DNA damage induced by 5-fluorouridine; Potency, µM (top dose mostly 46.1 µM), without a hit: at the top dose activity change, negative = inhibition, actives largely listed as inhibitors; actives 2.3% (n = 330,000); AID 504467; also: potency is read from the fitted curve at half-maximal effect; nearly all actives have a fitted effect of over 55% in size
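In this reporter screen, reduction of luminescence relative to DMSO vehicle indicated activity. Compounds and 5-fluorouridine were added together to 2,000 cells per well, incubated for 16 hr at 37 °C, then developed with ONE-Glo.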
TDP1 cell noCPT – qHTS for Inhibitors of human tyrosyl-DNA phosphodiesterase 1 (TDP1): qHTS in cells in absence of CPT; DT40 Tdp1-/- hTDP1 cells, no CPT, ATP luminescence, 48 h; actives 15% (n = 420,000); Potency, µM (highest dose often 46.2 µM), for the others: at the highest dose activity change, negative = growth inhibition, hits mostly inhibitors; also: potency is read from the fitted curve at half-maximal effect; nearly all actives have a fitted effect of over 55% in size
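Chicken DT40 Tdp1-/- cells complemented with human TDP1, screened without camptothecin (DMSO vehicle only), 400 cells/well. Compounds pin-transferred, cells incubated at 37 °C for at least 48 hr. Growth read as ATP-dependent luminescence (CellTiter-Glo, 30 min at RT).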
DT40 TDP1 CPT – DT40-hTDP1 cell growth loss with CPT. actives 12% (n = 420,000). Potency, µM (top dose mostly 46.2 µM), for the others: at the highest dose activity change, negative = growth inhibition, hits mostly inhibitors. chicken DT40 Tdp1-/-;hTDP1 cells + 20 nM CPT, ATP luminescence, 48 h; also: potency is read from the fitted curve at half-maximal effect; nearly all actives have a fitted effect of over 55% in size
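Chicken DT40 Tdp1-/- cells complemented with human TDP1, 400 cells/well, exposed to compounds plus 20 nM camptothecin for at least 48 h at 37 C; viability read as ATP content by CellTiter-Glo luminescence.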
The depositor's hits bear a star; i = inactive; u = inconclusive; x = no result given; [ ] = dose if it differs, or a comment. Unless noted, calls follow the shape of the dose curve; as a rule, active = well fitted curve in the direction sought with a large enough effect; inconclusive = small, poorly fitted or top-dose-only effect, or another doubt; inactive = no such curve, though single readings can be large; an effect the other way counts as inactive or inconclusive. % is scaled to controls: 0 for no effect and ±100 for the full control effect.

SMILES	IL1B secr inh	VP16 counter	RORg inh	ELG1 repair inh	TDP1 cell noCPT	DT40 TDP1 CPT
Cc1cc(C)n2nc(C(F)(F)F)c(-c3ccccc3)c2n1	44	3%	u	5%	-2%	-11%
CCc1ccc(NC(=O)C2CCN(S(=O)(=O)c3ccc4c(c3)NC(=O)C(C)S4)CC2)cc1 (stereo not drawn)	-10	u	-31%	-22%	u	18µM*
CCC(C)Nc1nc(N)c([N+](=O)[O-])c(Nc2cc(OC)ccc2OC)n1 (stereo not drawn)	u	-15%	14%	23µM*	u	u
CCOc1cc(/C=N/NC(=S)Nc2ccccc2C(F)(F)F)ccc1OCC(=O)N1CCOCC1	-17	1.4µM*	1.4µM*	12µM*	8.2µM*	5.8µM*
NC(=O)c1ccc(Nc2nc(C(N)c3ccccc3Cl)cs2)cc1 (stereo not drawn)	-17	x	x	x	u	u
CN(C)c1ccc(/C=C2\C(=O)Nc3ccccc32)c2ccccc12	x	-7%	19%	x	x	x
Cc1cc(C)nc(/N=C(\N)Nc2ccc(S(N)(=O)=O)cc2)n1	34	-13%	-16%	3%	u	-30%
CCN(CC)C(=O)C1=C(C)N(CCCOC)C(=O)C(CC(=O)NCCCCc2ccccc2)C1 (stereo not drawn)	7	x	x	x	-21%	-2%
COCC(=O)N1CCC2(CCCN(C(=O)Nc3cccc(F)c3)C2)CC1	x	4%	4%	x	2%	1%
CCC(C)NC(=O)CSc1nnc(-c2ccncc2)n1-c1ccc(OC)cc1 (stereo not drawn)	2	9%	11%	-5%	-3%	-4%
CCOC(=O)Cn1c(=O)c2c(nc3n2CCN3c2ccc(CC)cc2)n(C)c1=O	x	x	x	x	-19%	-1%
CCC(C)NC(=O)CSc1nc2n[nH]c(C)c2c(=N)n1-c1ccc(C)c(Cl)c1 (stereo not drawn)	x	x	x	x	1.6µM*	3.3µM*
CCOC(=O)c1c(CN2CCC(C)CC2)oc2ccc(OC)cc12	-29	-2%	-19%	-10%	u	23µM*
CCC(C)[C@@H](N)C(=O)N/N=C/c1ccc2ncccc2c1 (stereo partly drawn)	13	u	-12%	-10%	13µM*	4%
CC(=O)c1c(C)nn(CC(O)COc2ccc3ccccc3c2)c1C (stereo not drawn)	-14	-1%	17%	u	26µM*	u
O=[N+]([O-])c1cc(-c2nnc(Nc3ccc(O)cc3)c3ccccc23)ccc1N1CCOCC1	x	u	36%	18µM*	15µM*	16µM*
Cc1cc(Cl)n2ncc(-c3ccccc3)c2n1	-99*	u	16µM*	u	29µM*	u
c1ccc(CNc2oc(-c3ccccc3)nc2-c2ccccc2)cc1	x	1%	34%	x	x	x
CN(Cc1cccnc1)C(=O)c1cc(S(=O)(=O)Nc2ccccc2F)ccc1Cl	-5	x	x	-3%	-23%	u
CCc1noc(C)c1C(=O)NC1CCCc2c1cnn2-c1cc(C)cc(C)c1 (stereo not drawn)	-25	-7%	-3%	u	-1%	u
O=S(=O)(Nc1cccc2ncccc12)c1cccc(C(F)(F)F)c1	47	x	x	u	9.2µM*	u
CC(=O)c1c(C)[nH]c(C(=O)CSc2nnc(-c3ccco3)n2Cc2ccccc2)c1C	0	22%	u	u	16µM*	23µM*
NS(=O)(=O)c1ccc(CNC(=S)Nc2ccc(F)c(Cl)c2)cc1	1	u	42%	u	u	-11%
CC(C)c1ccc(OCC(=O)NCCS(=O)(=O)N2CCN(c3ccc(F)cc3)CC2)cc1	x	x	x	x	-18%	-2%
COc1cccc(-c2sc3cc(OC)c(OC)cc3c2-c2ccc(OCCN3CCCCC3)cc2)c1	-11	x	x	u	13µM*	18µM*
SMILES	IL1B secr inh	VP16 counter	RORg inh	ELG1 repair inh	TDP1 cell noCPT	DT40 TDP1 CPT
CC(=O)c1c(C)[nH]c(C(=O)Nc2ccc(Cl)c(S(=O)(=O)N(C)C)c2)c1C	18	1%	22%	u	u	u
COCCCNC(=S)NNC(=S)Nc1ccc(OC)cc1	7	-1%	-1%	-27%	-1%	-10%
CCOC(=O)C1(Cc2cccc(F)c2)CCN(Cc2ccon2)CC1	8	-5%	1%	1%	u	4%
CCc1nc2ccc(C(=O)NCCCn3ccnc3)cn2c1N(C)CCC(C)C	-3	x	x	x	u	u
O=C(c1ccccc1Sc1cccc2ccccc12)N1CCOCC1	-1	2%	-30%	4%	21µM*	13µM*
O=C(NCC(=O)N1CCN(Cc2ccccc2)CC1)c1cc(Cl)cc([N+](=O)[O-])c1	9	x	x	u	u	16µM*
N#Cc1ccsc1NC(=O)COc1ccc(-c2nnco2)cc1	9	-5%	u	u	-1%	0%
CCOC(=O)c1ccc(N2C(=O)CC(SCC(=O)Nc3ccc(S(N)(=O)=O)cc3)C2=O)cc1 (stereo not drawn)	2	u	u	-3%	u	23µM*
Cc1nn(-c2ccccc2)nc1C(=O)Nc1cccc(C(=O)NC2CC2)c1	9	x	x	x	15µM*	u
CCCN1CNc2c(c(=O)[nH]c(=S)n2CCc2ccccc2)C1	17	-2%	-9%	-14%	-19%	-9%
O=C(N[C@@H]1C/C=C\C[C@@H](CC(=O)N(CCO)Cc2ccccc2)C(=O)N[C@@H](c2ccccc2)COC1=O)OCC1c2ccccc2-c2ccccc21	9	x	x	-17%	6.5µM*	7.3µM*
CNC(=S)N/N=C/c1c(Cl)cccc1Cl	-1	6.3µM*	3.2µM*	4%	u	u
COc1ccc(Cn2cc(CN3CCOCC3)nn2)cc1	-27	x	x	x	17%	6%
O=[N+]([O-])c1ccc(C[n+]2cc(-c3ccccc3)n3c2CCCCC3)cc1	-7	8%	-3%	7%	12µM*	u
Cc1ccc(C(=O)Nc2cccc(S(=O)(=O)N3CCCCC3)c2)cc1S(=O)(=O)N1CCOCC1	-10	x	x	x	u	u
O=C(COc1ccccc1[N+](=O)[O-])N1CCC(Cc2ccccc2)CC1	u	9%	42%	-13%	-19%	14%
O=C(c1ccc([N+](=O)[O-])o1)N1CCN(c2nc3ccc(F)cc3s2)CC1	-16	x	x	u	23µM*	21µM*
COc1cccc(NC(=S)NN=C2CCCCCC2)c1	33	u	13µM*	u	5.2µM*	3.7µM*
CC(C)c1ccc(NC(=O)C2CCCN(S(=O)(=O)c3ccc4[nH]c(=O)ccc4c3)C2)cc1 (stereo not drawn)	x	x	x	x	-24%	12µM*
COc1ccc(-c2sc3ccc(-c4ccc5c(c4)OCO5)cc3c2-c2ccc(OC)nc2)cc1	-2	x	x	0%	u	u
COc1cc(CNC(C)c2ccccc2)cc(Br)c1OCc1ccc(F)cc1 (stereo not drawn)	-94*	u	17%[1.91 µM]	-19%	u	u
